Where a name gives a salt, the structure may show the parent alone.
What was measured:
[1] = test system: S. cerevisiae SK1 pCDA2-eGFP (USY613), sporulating; assay: CDA2-GFP sporulation assay sensitivity score (z-score vs DMSO controls); higher = stronger inhibition of sporulation, active = hit call of the paper;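 further: active if sensitivity score above 5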
[2] = test system: S. cerevisiae NKY1551 his4x/his4B, sporulating; assay: HIS4 meiotic recombination assay sensitivity score (z-score vs DMSO controls); higher = stronger inhibition of sporulation/recombination, active = hit call of the paper;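 further: active if sensitivity score above 5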
[3] = test system: S. cerevisiae AD1-9 (efflux-pump deficient), vegetative growth in YPD; assay: growth sensitivity score (doubling time z-score vs DMSO controls); higher = slower growth, strongly negative scores also mark growth inhibition (complete suppression), active = hit call of the paper
Procedure, shortened: (§1)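 Rich medium in microtiter plates was seeded with Saccharomyces cerevisiae strains BY4741 and AD1-9 at an OD600 of 0.065, and compounds were added as a 1:100 dilution of DMSO stock. A Tecan GENios reader recorded optical density every 15 min for 24 hours, with eight solvent-only wells in each experiment. Average doubling time was the time to reach a set generation point divided by generation number. The growth sensitivity score was the compound mean minus the solvent-only mean, divided by the solvent-only standard deviation.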

[4] = test system: S. cerevisiae BY4741 (wild-type), vegetative growth in YPD; assay: as above
Procedure, shortened: as §1

Structure (SMILES)	CDA2-GFP sporulation assay sensitivity score [1]	HIS4 meiotic recombination assay sensitivity score [2]	growth sensitivity score [3]	growth sensitivity score [4]
COc1cc2c(cc1OC)C(=O)C(CC1CCN(Cc3ccccc3)CC1)C2 (stereo unspecified) [Donepezil] (stock concentration (mM, diluted 1:100): 9.1)	4.44 (inactive)	0.42 (inactive)	3.1 (active)	2.75 (active)
COc1cc(C)nc(-n2nc(C)cc2OC)n1 [Mepirizole] (stock concentration (mM, diluted 1:100): 10)	-1.87 (inactive)	-1.87 (inactive)	-0.94 (inactive)	-1.02 (inactive)
Cc1ncc([N+](=O)[O-])n1CC(O)CCl (stereo unspecified) [Ornidazole] (stock concentration (mM, diluted 1:100): 10)	-0.66 (inactive)	-0.66 (inactive)	-0.62 (inactive)	-2.78
CN(C)CCOC(c1ccccc1)c1ccccc1 [Diphenhydramine hydrochloride] (stock concentration (mM, diluted 1:100): 10)	2.11 (inactive)	8.82 (active)	3.46 (active)	0.81 (inactive)
CCN(CC)C(=S)SSC(=S)N(CC)CC [Tetraethylthiuram disulfide] (stock concentration (mM, diluted 1:100): 10)	-1.5 (inactive)	-2.95 (inactive)	–	–
C=CC1=C(C(=O)O)N2C(=O)[C@@H](NC(=O)/C(=N\OCC(=O)O)c3csc(N)n3)[C@H]2SC1 [Cefixime trihydrate] (stock concentration (mM, diluted 1:100): 10)	2.05 (inactive)	-3.32 (inactive)	-1.39 (inactive)	-0.62 (inactive)
COc1nc(C)nc(Cl)c1NC1=NCCN1 [Moxonidine hydrochloride] (stock concentration (mM, diluted 1:100): 9.2)	0.6 (inactive)	-0.58 (inactive)	-1.22 (inactive)	0.19 (inactive)
C[C@H]1O[C@H](O[C@H]2[C@H](O)[C@@H](O)[C@@H](O[C@H]3[C@H](O)[C@@H](O)C(O)O[C@@H]3CO)O[C@@H]2CO)[C@H](O)[C@@H](O)[C@@H]1N[C@H]1C=C(CO)[C@@H](O)[C@H](O)[C@H]1O (stereo partly specified) [Acarbose] (stock concentration (mM, diluted 1:100): 10)	0.28 (inactive)	-0.56 (inactive)	-2.1	-1.13 (inactive)
CN(CCO)CC(O)Cn1cnc2c1c(=O)n(C)c(=O)n2C (stereo unspecified) [Xanthinol nicotinate] (stock concentration (mM, diluted 1:100): 10)	2.12 (inactive)	-0.61 (inactive)	0.36 (inactive)	-1.14 (inactive)
CC(=O)O[C@@]12CO[C@@H]1C[C@H](O)[C@@]1(C)C(=O)[C@H](O)C3=C(C)[C@@H](OC(=O)[C@H](O)[C@@H](NC(=O)OC(C)(C)C)c4ccccc4)C[C@@](O)([C@@H](OC(=O)c4ccccc4)[C@H]21)C3(C)C [Docetaxel] (stock concentration (mM, diluted 1:100): 10)	-0.23 (inactive)	-1.69 (inactive)	-0.53 (inactive)	1.16 (inactive)
O=C(NCCN1CCOCC1)c1ccc(Cl)cc1 [Moclobemide] (stock concentration (mM, diluted 1:100): 10)	0.72 (inactive)	-1.83 (inactive)	0.15 (inactive)	-0.18 (inactive)
COc1ccc2c(c1)c(CC(=O)O)c(C)n2C(=O)c1ccc(Cl)cc1 [Indomethacin] (stock concentration (mM, diluted 1:100): 10.5)	0.38 (inactive)	0.4 (inactive)	0.93 (inactive)	0.62 (inactive)
Cc1cccc(C)c1NC(=O)C1CCCCN1C (stereo unspecified) [Mepivacaine hydrochloride] (stock concentration (mM, diluted 1:100): 10)	1.82 (inactive)	0.1 (inactive)	-3.28	-0.29 (inactive)
CC(C)NCC(O)COc1ccc(COCCOC(C)C)cc1 (stereo unspecified) [Bisoprolol fumarate] (stock concentration (mM, diluted 1:100): 8.5)	0.16 (inactive)	-0.11 (inactive)	-0.36 (inactive)	0.65 (inactive)
CCCCc1nc(Cl)c(CO)n1Cc1ccc(-c2ccccc2-c2nnn[nH]2)cc1 [Losartan potassium] (stock concentration (mM, diluted 1:100): 9.2)	-0.41 (inactive)	-1.2 (inactive)	-1.21 (inactive)	-0.26 (inactive)
COCCCC/C(=N\OCCN)c1ccc(C(F)(F)F)cc1 [Fluvoxamine] (stock concentration (mM, diluted 1:100): 7.7)	-1.51 (inactive)	8.08 (active)	9.45 (active)	2.43 (active)

Structure (SMILES)	CDA2-GFP sporulation assay sensitivity score [1]	HIS4 meiotic recombination assay sensitivity score [2]	growth sensitivity score [3]	growth sensitivity score [4]
O=c1ncc(F)c[nH]1 [5-Fluoro-2-Pyrimidone] (stock concentration (mM, diluted 1:100): 10)	0.54 (inactive)	-0.02 (inactive)	-0.92 (inactive)	-2.08
CC(C(O)c1ccc(O)cc1)N1CCC(Cc2ccccc2)CC1 (stereo unspecified) [Ifenprodil] (stock concentration (mM, diluted 1:100): 9.2)	16.1 (active)	4.63 (inactive)	44.9 (active)	3.06 (active)
COc1ccccc1OCCNCC(O)COc1cccc2[nH]c3ccccc3c12 (stereo unspecified) [Carvedilol] (stock concentration (mM, diluted 1:100): 10)	-0.9 (inactive)	0.66 (inactive)	50.7 (active)	0.43 (inactive)
CC[C@H](C)C(=O)O[C@H]1C[C@H](O)C=C2C=C[C@H](C)[C@H](CC[C@@H](O)C[C@@H](O)CC(=O)O)[C@H]21 [Pravastatin sodium] (stock concentration (mM, diluted 1:100): 9.5)	-1.3 (inactive)	-0.46 (inactive)	13.6 (active)	0.4 (inactive)
Nc1nc(Cl)nc2c1ncn2[C@H]1C[C@H](O)[C@@H](CO)O1 [2-Chloro-2-Deoxyadenosine] (stock concentration (mM, diluted 1:100): 10)	1.98 (inactive)	-1.07 (inactive)	-1.81 (inactive)	-0.67 (inactive)
COC(=O)Nc1nc2cc(C(=O)c3ccc(F)cc3)ccc2[nH]1 [Flubendazole] (stock concentration (mM, diluted 1:100): 10)	0.4 (inactive)	-2.01 (inactive)	12.3 (active)	2.6 (active)
N[C@@H]1CONC1=O [D-Cycloserine] (stock concentration (mM, diluted 1:100): 10)	0.63 (inactive)	-5.18 (inactive)	1.38 (inactive)	1.58 (inactive)
COc1ccc2[nH]c([S+]([O-])Cc3ncc(C)c(OC)c3C)nc2c1 (stereo unspecified) [Esomeprazole mg] (stock concentration (mM, diluted 1:100): 4.8)	3.2 (inactive)	0.32 (inactive)	-2.89	0.69 (inactive)
CC(C(=O)O)c1ccc(-c2ccccc2)c(F)c1 (stereo unspecified) [Flurbiprofen] (stock concentration (mM, diluted 1:100): 11.4)	-0.22 (inactive)	-0.16 (inactive)	0.77 (inactive)	0.01 (inactive)
O=C(O[C@@H]1Cc2c(O)cc(O)cc2O[C@@H]1c1cc(O)c(O)c(O)c1)c1cc(O)c(O)c(O)c1 [Epigallocatechin gallate] (stock concentration (mM, diluted 1:100): 10)	-1.44 (inactive)	0.29 (inactive)	-3.35	0.97 (inactive)
O=C1c2c(O)cc(O)cc2OC(c2ccc(O)c(O)c2)C1O (stereo unspecified) [Taxifolin] (stock concentration (mM, diluted 1:100): 10.1)	-0.02 (inactive)	-0.52 (inactive)	-0.17 (inactive)	-1.02 (inactive)
Cc1c(O)cccc1C(=O)N[C@@H](CSc1ccccc1)[C@H](O)CN1C[C@H]2CCCC[C@H]2C[C@H]1C(=O)NC(C)(C)C [Nelfinavir mesylate] (stock concentration (mM, diluted 1:100): 8.6)	4.48 (inactive)	0.21 (inactive)	16.2 (active)	0.56 (inactive)
Clc1ccc2c(c1)CCc1cccnc1C2=C1CCNCC1 [Desloratadine] (stock concentration (mM, diluted 1:100): 10)	8.67 (inactive)	1.24 (inactive)	60.1 (active)	-0.47 (inactive)
C=C1/C(=C\C=C2/CCC[C@]3(C)[C@@H]([C@H](C)CCCC(C)(C)O)CC[C@@H]23)C[C@@H](O)C[C@@H]1O [Calcitriol] (stock concentration (mM, diluted 1:100): 10)	3.05 (inactive)	2.18 (inactive)	21.1 (active)	-0.32 (inactive)
CC[C@H]1OC(=O)[C@H](C)[C@@H](O[C@H]2C[C@@](C)(OC)[C@@H](O)[C@H](C)O2)[C@H](C)[C@@H](O[C@@H]2O[C@H](C)C[C@H](N(C)C)[C@H]2O)[C@](C)(OC)C[C@@H](C)C(=O)[C@H](C)[C@@H](O)[C@]1(C)O [Clarithromycin] (stock concentration (mM, diluted 1:100): 10)	-0.51 (inactive)	-1.54 (inactive)	-1.97 (inactive)	1.37 (inactive)
NC(=O)c1cccnc1 [Nicotinamide] (stock concentration (mM, diluted 1:100): 10)	4.17 (inactive)	0.03 (inactive)	-0.97 (inactive)	-0.49 (inactive)

Reference: the supplement of paper PMC3414501
